# Laboratory results reported in article PMC4552634, “A New Set of Chemical Starting Points with Plasmodium falciparum Transmission-Blocking Potential for Antimalarial Drug Discovery” (PLoS ONE, 2015).
# The whole screen tested about 13,000 compounds, of which about 3,200 (25%) showed an effect of 50% or more. The list shows a part of the results.
# Tested on: P. falciparum stage V gametocytes
# Parameters: BacTiter-Glo ATP luminescence viability of purified stage V gametocytes in 384-well plates, per cent inhibition versus DMSO
# Conditions: 48 h, 5 µM; inhibitor
row,SMILES,% Inhibition
1,COc1ccc(-c2cn3c(C(=O)Nc4ccccc4Cl)c(-c4ccccc4)c4c3n2CCCC4)cc1 [TCMDC-125125],-39.86%
2,Nc1nc(N)c2c(ccc3c2ccn3C2CCCCC2)n1 [TCMDC-137871],105.4%
3,CCc1ccc(NC(=O)c2ccc(CN3CCCN(CCC(C)C)CC3)cc2)cc1 [TCMDC-136448],-6.236%
4,CC(Cc1ccc(C(=O)N2CCN(C(=O)c3ccc(CC(C)NCCc4cccc(Cl)c4)cc3)CC2)cc1)NCCc1cccc(Cl)c1 (stereo not drawn) [TCMDC-139613],105.5%
5,Fc1cccc(COc2ccc(Nc3ncnc4sc(C#C[C@H]5CC[C@H](CN6CCOCC6)N5)cc34)cc2Cl)c1 [TCMDC-135417],-15.95%
6,Cc1[nH]c(C)c(-c2ccc(-c3ccc(F)cc3)nc2)c(=O)c1Br [TCMDC-135925],64.89%
7,COc1ccc2ncc(Cl)c([C@H](O)CN3CCC(NCc4cc5c(cn4)OCCO5)CC3)c2c1 [TCMDC-135469],53.55%
8,COc1ccc(S(=O)(=O)N(c2cc(Br)cc3c2OCC3)S(=O)(=O)c2ccc(OC)c(N3CCN(C)CC3)c2)cc1N1CCN(C)CC1 [TCMDC-139809],54.84%
9,CCn1c(Sc2ccc(C#N)c([N+](=O)[O-])c2)nnc1-c1ccc(OC)cc1 [TCMDC-135602],29.96%
10,Cc1ccccc1C1CCN(C2CCC(NC(=O)c3cc(-c4ccc(Cl)cc4)cs3)CC2)CC1 (stereo not drawn) [TCMDC-133529],65.99%
11,O=C(Nc1ccc(-c2oc(C(=O)NCCc3cccc(Cl)c3)cc2-c2ccncc2)cc1)Nc1cccc(Cl)c1 [TCMDC-135809],-31.28%
12,COc1cc(NC(=O)/C=C/c2cccc3cc[nH]c23)ccc1OCCN(C(C)C)C(C)C [TCMDC-139962],14.04%
13,CC(CN(C)C)C(=O)Nc1cccc(-c2ccc(-c3nc4ccccc4[nH]3)s2)c1 (stereo not drawn) [TCMDC-137102],-38.48%
14,Cc1cccc(CCNC(=O)c2cc(Br)cc(N3CCN(c4ccncc4)CC3)c2)c1 [TCMDC-135149],-71.81%
15,NC(=O)C1CCN(Cc2ccc(-c3ccc(-c4nc5cc(C(F)(F)F)ccc5[nH]4)s3)cc2)CC1.O=C(O)C(F)(F)F [TCMDC-132687],-37.37%
16,N#Cc1ccccc1S(=O)(=O)N1CCCC(CNC(=O)[C@H](CC2CCCCC2)NC(=O)c2cc3ccccc3s2)C1 (stereo partly drawn) [TCMDC-136558],-3.694%
17,NC(=O)N1CCN(Cc2ccc(Br)cc2)CC1 [TCMDC-137933],4.957%
18,COc1cc(CCNc2nc(NCc3ccccc3-c3ccccc3)nc(N3CCC(N)CC3)n2)ccc1O [TCMDC-133443],10.19%
19,CCCc1cc(Cc2cnc(N)nc2N)cc(CCC)c1OCCCCC(=O)OC [TCMDC-137290],-38.14%
20,CCCCNC(=O)[C@H](CC1CCCCC1)NC(=O)c1ccc(O)c(-c2ccc(Cl)c(Cl)c2)c1 [TCMDC-140841],30.41%
21,Cc1cc(NC(=O)c2cc(Br)ccc2Cl)n(-c2nc(C)c(C)c(=O)[nH]2)n1 [TCMDC-124938],58.54%
22,Cl.OCCNc1nc(Nc2ccccc2)nc2ccccc12 [TCMDC-123749],91.01%

row,SMILES,% Inhibition
1,Cc1ccc(NCC(=O)Nc2ccc(F)c(Cl)c2)cc1S(=O)(=O)N1CCOCC1 [TCMDC-123553],-4.453%
2,NC(=Nc1nc(-c2ccccn2)cc2ccccc12)c1cccc(Cl)c1 [TCMDC-123745],62.24%
3,CN1CCN(c2nsc3ccc(-c4ccc(NC(=O)Nc5cc(C(F)(F)F)ccc5F)cc4)cc23)CC1 [TCMDC-133435],89.92%
4,CC(C)(C)C(=O)Nc1ccccc1Oc1ccc(Cl)cc1 [TCMDC-137332],6.336%
5,CN(C)CCOc1ccnc2ccc(NC(=O)Cc3ccc(-c4ccncc4)c4ccccc34)cc12 [TCMDC-139162],6.193%
6,O=C(Cn1c2ccccc2c(=O)c2ccc(Cl)cc21)Nc1ccc(C(F)(F)F)cc1 [TCMDC-125568],64.99%
7,N#Cc1cccc(COC(=O)C2=C(COc3ccccc3Cl)NC(=O)NC2c2c[nH]c3cnccc23)c1 (stereo not drawn) [TCMDC-136331],5.465%
8,COc1ccc(-c2cccc(NC(=O)c3ccc(F)cc3)c2)cc1CN1CCCN(C)CC1 [TCMDC-132607],5.891%
9,CCCc1ccc(Cc2cnc3nc(N)nc(N)c3c2C)cc1 [TCMDC-138046],5.48%
10,COc1ccc2nccc(NC(=O)C3CCC(NCc4cnc(SC)c([N+](=O)[O-])c4)CC3)c2n1 (stereo not drawn) [TCMDC-131238],93.77%
11,CCCCN1CCCN(Cc2cccc(NC(=O)c3ccc(-c4ccccc4)cc3)c2)CC1 [TCMDC-141844],-70.1%
12,CC(=O)Nc1ccc(CN2CCCN(c3cc(NC(=O)c4cccc(C)c4)ccn3)CC2)cc1 [TCMDC-134980],8.133%
13,COc1ccc2nc(C)cc(NN=Cc3ccc(Cl)cc3)c2c1 [TCMDC-123971],99.29%
14,CC1CCCN(Cc2c(O)ccc3c(=O)c(-c4nc5ccccc5s4)c(N)oc23)C1 (stereo not drawn) [TCMDC-124468],-5.264%
15,C[C@@H](Oc1cc(-n2cnc3ccc(NC(=O)NC(C)(C)C)cc32)sc1C(N)=O)c1ccccc1Cl [TCMDC-135806],66.79%
16,Cc1ccc(NC(=O)c2cccc(CN3CCCN(CC4CCCCC4)CC3)c2)cc1F [TCMDC-135958],-34.77%
17,C#CC(C)(CO)N1CCCC1 (stereo not drawn) [TCMDC-131372],-4.555%
18,O=C(C=Cc1ccc(Cl)c(Cl)c1)NCCCCCN1CCCC(CCCNC(=O)c2cccs2)C1 (stereo not drawn) [TCMDC-139576],12.1%
19,CN(CCN)Cc1cccc(-c2cccc(-c3nc4ccc(F)cc4[nH]3)c2)c1 [TCMDC-132822],48.31%
20,O=C(CNC1=NCCN1)Nc1ccc(NC(=O)Nc2ccc(NC(=O)CNC3=NCCN3)cc2)cc1 [TCMDC-137202],4.446%
21,COc1cccc(NC(=O)c2cc(C(=O)Nc3cccc(OC)c3)cc([N+](=O)[O-])c2)c1 [TCMDC-125177],2.834%
22,Oc1ccc2c(c1CNC1CCCCC1)CCCC2 [TCMDC-137501],23.3%

row,SMILES,% Inhibition
1,CCN(CCCN1CCCCC1)c1cc(C)nc(Nc2ccc(C)c(Br)c2)n1 [TCMDC-132436],25.65%
2,CC1(C)N=C(N)N=C(N)N1OCCc1cccc2ccccc12 [TCMDC-131663],2.124%
3,CS(=O)(=O)CCNc1nccc(N2CCc3ncnc(Nc4ccc(OCc5cccc(F)c5)c(Cl)c4)c3C2)n1 [TCMDC-135425],8.296%
4,O=C(Nc1ccc(O)c(-c2nc3ccccc3[nH]2)c1)c1ccc([N+](=O)[O-])cc1 [TCMDC-124222],-7.746%
5,CS(=O)(=O)Cc1ccc(Nc2nccc(-c3c(-c4cccc(NC(=O)C5CCCCC5)c4)nn4ncccc34)n2)cc1 [TCMDC-135812],-14.86%
6,COc1ccc(NC(=O)[C@H](Cc2ccccc2)Nc2cc(C)nc(NCc3ccccc3C)n2)cc1 [TCMDC-134904],-26.59%
7,CC(=NNC(=S)NC(C)(C)C)c1ccccn1 [TCMDC-137783],15.81%
8,COc1ccc2nccc(NC(=O)N3CCC(NCc4cc5ccccc5[nH]4)CC3)c2n1 [TCMDC-140671],-10.57%
9,CCN(CC)CCCC(C)Nc1c2ccccc2nc2c1ccc1ccccc12 (stereo not drawn) [TCMDC-137517],51.71%
10,Cc1ccc(Cn2c(N3CCC(C(=O)NCc4ccccn4)CC3)nc3ccccc32)cc1 [TCMDC-125442],35.66%
11,COc1ccc2nccc([C@@H](O)CN3CCC(NC(=O)C(c4ccsc4)N4CCN(c5ccccc5)CC4)CC3)c2c1 (stereo partly drawn) [TCMDC-140985],-15.82%
12,CN(C)CCOc1cc(NC(=O)c2ccc(-c3ccc(Cl)cc3Cl)cc2)ccc1-c1ccccc1 [TCMDC-138835],-44.47%
13,O=C(Nc1ccc(C(=O)Oc2ccc3ccccc3c2)cc1)N[C@@H](Cc1ccc(O)cc1)C(=O)NC1CCN(Cc2ccc(O)cc2)C1 (stereo partly drawn) [TCMDC-135358],-34.98%
14,CN(C)CCNCc1ncsc1-c1ccc2c(Nc3ccc(F)cc3Cl)ccnc2c1 [TCMDC-138466],30.52%
15,c1ccc2[nH]c(-c3ccc(-c4ccc(CN5CCN(CCN6CCOCC6)CC5)cc4)s3)nc2c1 [TCMDC-133938],11.37%
16,O=C(NCCCc1ccccc1)c1csc(C2CCCN(C(=O)c3ccc(O)c(-c4cccc5ccccc45)c3)C2)n1 (stereo not drawn) [TCMDC-140154],-33.08%
17,CN(C)CCCOc1ccc(CNCC(C)(C)c2nc(-c3ccc(Cl)c(O)c3)c(-c3ccncc3)[nH]2)cc1 [TCMDC-140650],71.95%
18,CC(C)(CNCc1cccc(Oc2ccccc2)c1)c1nc(-c2ccc(Cl)c(O)c2)c(-c2ccnc(N)n2)[nH]1 [TCMDC-141167],23.98%
19,CNCCNCc1ccc(-c2cccc(-c3nc4ccc(C(F)(F)F)cc4[nH]3)c2)cc1 [TCMDC-132826],78.68%
20,CCCN(CCC)S(=O)(=O)c1ccc(C(=O)N2CCC(C(=O)OCC)CC2)cc1 [TCMDC-139301],16.88%
21,CCC(C)CNC(=O)CN1CN(c2ccccc2)C2(CCN(C(=O)c3ccc(Br)cc3)CC2)C1=O (stereo not drawn) [TCMDC-125167],-9.167%
22,COc1ccc(C2CC(c3cccs3)=NN2C(=O)COc2cccc3c2CCCC3O)cc1OC (stereo not drawn) [TCMDC-125033],11.22%
